Assay outcomes (PubChem BioAssay)
Shown are actives, neighbours in structure and some others; about 19% of the full set was active somewhere.
ELG1 DNA repair: qHTS screen for small molecules that inhibit ELG1-dependent DNA repair in human embryonic kidney (HEK293T) cells expressing luciferase-tagged ELG1. AID 504467, 2011. 330,000 compounds, 2.3% hits. Potency, µM (series often up to 46.1 µM), inactives show at the top dose activity change, negative = inhibition, usual class: inhibitors. HEK293T ELG1-luciferase reporter, luminescence, 16 h; DNA damage induced by 5-fluorouridine; note: potency is the fitted concentration of half-maximal effect; nearly all actives have a fitted effect of over 55% in size
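Step one: seed 2,000 cells per well. Step two: pin-transfer compound or DMSO alongside 5-fluorouridine. Step three: incubate 16 hr, 37 °C, 5% CO2. Step four: add ONE-Glo, wait 30 min, read luminescence.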
TDP1 cell noCPT: qHTS for Inhibitors of human tyrosyl-DNA phosphodiesterase 1 (TDP1): qHTS in cells in absence of CPT; 420,000 compounds, 15% hits; Potency, µM (highest dose often 46.2 µM), for inactives: at the top dose activity change, negative = growth inhibition, usual class: inhibitors; DT40 Tdp1-/- hTDP1 cells, no CPT, ATP luminescence, 48 h; note: potency is the fitted concentration of half-maximal effect; nearly all actives have a fitted effect of over 55% in size
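Compound effects on proliferation are scored in DT40 Tdp1-/-;hTDP1 cells in the absence of CPT. ATP levels (CellTiter-Glo luminescence) are recorded after a ≥48 hr, 37 °C incubation.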
HT1080 IDH1KD tx: qHTS for induction of synthetic lethality in tumor cells producing 2HG: qHTS for the HT-1080-IDH1KD cell line; HT-1080 IDH1 knockdown viability, ATP luminescence, 48 h; Potency, µM (highest dose often 46.1 µM), without a hit: top-dose activity, negative = toxicity, usual class: cytotoxic; 360,000 compounds, 2% hits; AID 686971, 2013;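 note: potency is the fitted concentration of half-maximal effect; 0% = DMSO wells and -100% = cell-free medium wells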
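Viability of IDH1-knockdown HT-1080 fibrosarcoma cells was assessed by CellTiter-Glo after 48 h at 37 °C with titrated compound; concentration-effect curves were classified by fit quality and response size.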
HT1080NT lethal: qHTS for induction of synthetic lethality in tumor cells producing 2HG: qHTS for the HT-1080-NT fibrosarcoma cell line | HT-1080-NT fibrosarcoma viability, CellTiter-Glo ATP luminescence, 48 h | Potency, µM (titrated, usually from 46.1 µM), without a hit: at the top dose activity, negative = less viability, hits mostly cytotoxic | 360,000 compounds, 1.6% hits;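 note: NT is the 2HG producing partner of a matched IDH1 knockdown line; potency is the fitted concentration of half-maximal effect; 0% = DMSO-treated cells and -100% = media-only wells without cells; nearly all actives have a fitted effect of over 55% in size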
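Viability by CellTiter-Glo luminescence after 48 h compound exposure at 37C of HT-1080-NT cells (750/well, RPMI, 5% FBS). % activity scaled between DMSO wells and medium-only wells, then curve-fitted and categorized by curve class.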
IL1B secr inh: qHTS for Inhibitors of Inflammasome Signaling: IL-1-beta AlphaLISA Primary Screen; THP-1 LPS/ATP IL-1B secretion, AlphaLISA, 16 h; stronger effect = lower value; activity change, % at 57.5 µM; 360,000 compounds, 4.7% hits; in the data active = activity change below about -50%; inconclusive = mostly about -30% to -49%
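THP-1 cells pretreated 1 hr with compounds (up to 57.5 uM final), then stimulated with LPS (250 ng/mL final) plus ATP (1.25 mM final); secreted IL-1B measured by AlphaLISA after 16 hr, decreased signal indicating inhibition.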
TDP1 cell CPT: qHTS for Inhibitors of human tyrosyl-DNA phosphodiesterase 1 (TDP1): qHTS in cells in presence of CPT; chicken DT40 Tdp1-/-;hTDP1 cells + 20 nM CPT, ATP luminescence, 48 h; Potency, µM (top dose mostly 46.2 µM), inactives show at the highest dose activity change, negative = growth inhibition, most hits filed as inhibitors; 420,000 compounds, 12% hits; AID 686979, 2013; note: potency is the fitted concentration of half-maximal effect; nearly all actives have a fitted effect of over 55% in size
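Cell growth measured by CellTiter-Glo luminescence after a minimum 48 h, 37 C compound exposure with 20 nM CPT in Tdp1-knockout DT40 cells stably expressing hTDP1, seeded 400/well; qHTS titration format.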
* hit, by the source's call; [ ] = dose if it differs, or a comment. Unless noted, calls come from the whole dose curve; as a rule, active = well fitted curve in the direction sought with a large enough effect; inconclusive = small, poorly fitted or top-dose-only effect, or another doubt; inactive = no such curve, though single readings can be large; an effect the other way counts as inactive or inconclusive. Unless noted, % is set by controls: 0 for no effect and ±100 for the full control effect.

For CN(C)S(=O)(=O)c1ccc(C(=O)Nc2cc(S(=O)(=O)Nc3ccccc3Cl)ccc2N2CCCCC2)cc1 the results were ELG1 DNA repair inconclusive, TDP1 cell noCPT 16µM*, HT1080 IDH1KD tx 2%, HT1080NT lethal 8%, IL1B secr inh -4 and TDP1 cell CPT 8.2µM*.
CCCC(NCC(O)COc1ccc(-c2ccccc2)cc1)c1ccccc1 (stereo unspecified) was read as ELG1 DNA repair inconclusive, TDP1 cell noCPT 4.1µM*, HT1080 IDH1KD tx 13µM*, HT1080NT lethal -27%, IL1B secr inh -77* and TDP1 cell CPT 7.3µM*.
`CN(c1ccccc1)S(=O)(=O)c1cccc(NC(=O)c2cncc(Br)c2)c1` gave ELG1 DNA repair inconclusive, TDP1 cell noCPT inconclusive, HT1080 IDH1KD tx inconclusive, HT1080NT lethal -19%, IL1B secr inh -23 and TDP1 cell CPT inconclusive.
Screening COc1ccc(OCc2nnc(SC(C)C(=O)Nc3ccc(N4CCOCC4)cc3)n2C)cc1 (stereo unspecified) returned TDP1 cell noCPT -5%, HT1080 IDH1KD tx -11%, HT1080NT lethal -15%, IL1B secr inh 0 and TDP1 cell CPT -11%.
For CCN(CC(=O)NCc1ccc(Cl)cc1)C(=O)c1cc(S(=O)(=O)NCc2ccccc2)ccc1C the results were ELG1 DNA repair inconclusive, TDP1 cell noCPT 21µM*, HT1080 IDH1KD tx -2%, HT1080NT lethal -3%, IL1B secr inh -11 and TDP1 cell CPT inconclusive.
Screening C=CCn1c2ccccc2c(=O)c2cc(C#Cc3ccccn3)ccc21 returned ELG1 DNA repair inconclusive, TDP1 cell noCPT 18µM*, HT1080 IDH1KD tx -7%, HT1080NT lethal -23%, IL1B secr inh inconclusive and TDP1 cell CPT 26µM*.
`O=C(O)c1ccsc1Cc1cccs1` gave TDP1 cell noCPT -5%, HT1080 IDH1KD tx 0%, HT1080NT lethal 1%, IL1B secr inh -9 and TDP1 cell CPT inconclusive.
Screening OC(c1cccc(F)c1)c1ncc(-c2ccc(C(F)(F)F)cc2)[nH]1 (stereo unspecified) returned TDP1 cell noCPT 16µM*, HT1080 IDH1KD tx inconclusive, HT1080NT lethal -30%, IL1B secr inh -16 and TDP1 cell CPT inconclusive.
`Oc1ccc(O)c(-c2cnns2)c1` gave ELG1 DNA repair inconclusive, TDP1 cell noCPT inconclusive, HT1080 IDH1KD tx -23%, HT1080NT lethal -25%, IL1B secr inh inconclusive and TDP1 cell CPT 15µM*.
`CN1CCN(/N=C/c2ccc(N(c3ccccc3)c3ccccc3)cc2)CC1` gave ELG1 DNA repair inconclusive, TDP1 cell noCPT inconclusive, HT1080 IDH1KD tx -5%, HT1080NT lethal -13%, IL1B secr inh -51* and TDP1 cell CPT inconclusive.
For COC(=O)c1cc(NC(=O)c2ccc([N+](=O)[O-])cc2)c(=O)oc1C the results were ELG1 DNA repair -5%, TDP1 cell noCPT -21%, HT1080 IDH1KD tx 3%, HT1080NT lethal 1%, IL1B secr inh 20 and TDP1 cell CPT -2%.
